In PubChem BioAssay one finds z-score and composite z-score data, which are given here for 9 molecules.

Experiment [1] is described as follows: A549 cell viability effects, profiling panel, calcein-AM fluorescence, 48 h, basal (AID 1162). Further: test concentration not given here. The following applies: higher = more signal.
The nature of experiment [2]: adipocyte viability effects, profiling panel, cell-based, 3T3-L1 adipocytes, calcein-AM fluorescence, 48 h, basal (AID 1163). Further: test concentration not given here. The following applies: 3T3-L1 adipocytes viability, higher = more signal.
The nature of experiment [3]: HepG2 cell viability effects, profiling panel, calcein-AM fluorescence, 48 h, basal (AID 1164). Further: test concentration not given here. The following applies: higher = more signal.
Experiment [4] can be described thus: MM1S cell viability effects, profiling panel, calcein-AM fluorescence, 48 h, basal (AID 1165).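 Further: viability of MM1S multiple myeloma cells under basal unstimulated conditions; test concentration not given here.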 The following applies: higher = more signal.
A short description of experiment [5]: basal RPMI8226 viability, no added stimulus, profiling panel, cell-based, calcein-AM fluorescence, 48 h, PK04 Diversity Set (AID 1166).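 Further: cells grown under basal conditions without added stimulus; test concentration not given here.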 The settings on record: RPMI8226 myeloma viability, higher = more signal.
A short description of experiment [6]: basal HepG2 mitochondrial membrane potential changes, profiling panel, cell-based, JC-1 fluorescence, 24 h, 100 nL compound (AID 1167). Further: test concentration not given here. The following applies: higher = more signal.
Experiment [7] in a line: basal 3T3-L1 adipocyte mitochondrial potential changes, profiling panel, cell-based, JC-1 fluorescence, 3T3-L1 adipocytes, 24 h, 100 nL compound (AID 1168). Further: test concentration not given here. The following applies: JC-1 mitochondrial fluorescence, higher = more signal, called active from +8 up or from −8 down.
A short description of experiment [8]: basal RPMI8226 mitochondrial membrane potential changes, profiling panel, cell-based, JC-1 fluorescence, 24 h, 100 nL compound (AID 1169). Further: test concentration not given here. The following applies: RPMI8226 myeloma, JC-1 mitochondrial potential fluorescence, higher = more signal.
A short description of experiment [9]: basal MM1S mitochondrial membrane potential changes, profiling panel, cell-based, JC-1 fluorescence, 24 h, 100 nL compound (AID 1170). Further: test concentration not given here. The settings on record: higher = more signal.
Experiment [10] is described as follows: A549 lung cancer cell viability effects, profiling panel, resazurin fluorescence, 24 h, PK04 Diversity Set (AID 1171). Further: test concentration not given here. The following applies: higher = more signal, called active from +8 up or from −8 down. For orientation: Alamar Blue is a resazurin reagent that responds to reducing activity.
Experiment [11] is described as follows: HepG2 liver cancer cell viability effects, profiling panel, resazurin fluorescence, 24 h, PK04 Diversity Set (AID 1172). Further: test concentration not given here. The settings on record: higher = more signal.
Experiment [12] in a line: basal S. cerevisiae growth modulation, no modifier, primary screen, OD600, strain BY4716, 24 h, basal condition (AID 1173). The following applies: OD600, 24 h, higher = more signal, called active from +8 up or from −8 down.
Experiment [13] in a line: MM1S myeloma cell viability, profiling panel, resazurin fluorescence, basal, 24 h, PK04 Diversity Set (AID 1174). Further: test concentration not given here. The settings on record: higher = more signal, called active from +8 up or from −8 down.
The target of experiment [14] is Dihydroorotate dehydrogenase (quinone), mitochondrial (Plasmodium falciparum (isolate 3D7)) (UniProt Q08210). Put plainly: PfDHODH enzyme inhibitors, primary screen, biochemical, C-terminal His tag, absorbance 600 nm (AID 1175).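 Further: recombinant parasite enzyme with a five histidine tag at its C terminus; test concentration not given here.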 The following applies: DCIP absorbance 600 nm, higher = more signal, called active from +8 up or from −8 down.
Sequence of Dihydroorotate dehydrogenase (quinone), mitochondrial (Plasmodium falciparum (isolate 3D7)) (Q08210 whole entry, looked up): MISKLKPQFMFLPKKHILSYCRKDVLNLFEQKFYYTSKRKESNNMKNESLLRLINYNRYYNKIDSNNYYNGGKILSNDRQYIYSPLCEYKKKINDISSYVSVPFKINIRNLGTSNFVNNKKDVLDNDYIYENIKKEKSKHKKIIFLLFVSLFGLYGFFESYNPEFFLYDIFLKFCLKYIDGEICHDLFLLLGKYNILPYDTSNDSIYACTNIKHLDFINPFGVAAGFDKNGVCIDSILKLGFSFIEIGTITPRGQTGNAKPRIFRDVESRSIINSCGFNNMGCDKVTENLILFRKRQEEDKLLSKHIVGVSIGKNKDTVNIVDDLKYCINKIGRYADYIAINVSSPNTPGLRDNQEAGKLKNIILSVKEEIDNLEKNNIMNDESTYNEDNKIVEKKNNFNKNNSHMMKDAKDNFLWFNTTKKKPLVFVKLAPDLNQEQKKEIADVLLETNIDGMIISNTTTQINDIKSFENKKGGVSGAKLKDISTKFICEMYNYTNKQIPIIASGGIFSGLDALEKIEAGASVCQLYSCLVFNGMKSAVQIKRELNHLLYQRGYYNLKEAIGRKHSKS
Experiment [15] is described as follows: P. aeruginosa biofilm formation inhibitors, primary screen, strain PAO1, LB-PBS medium, absorbance 600 nm (AID 1176). Further: test concentration not given here. The following applies: P. aeruginosa PAO1 growth/biofilm, A600, 12 h; higher = more signal.
The nature of experiment [16]: S. cerevisiae RM11-1a growth modifiers, primary screen, strain RM11-1a, OD600, basal, 24 h (AID 1177).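 Further: cultures grown under basal conditions with no added stressor; test concentration not given here.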 The settings on record: OD600, 24 h, higher = more signal, called active from +8 up or from −8 down.
Experiment [17] is described as follows: E. coli acrAB mutant growth effects, primary screen, E. coli filamentation inducers, strain DRC39, OD650, 24 h (AID 1178).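 Further: growth measured as culture turbidity by optical density at 650 nm; test concentration not given here.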 The settings on record: higher = more signal, called active from +8 up or from −8 down.
Experiment [18] in a line: E. coli acrAB mutant growth effects, primary screen, E. coli filamentation inducers, strain DRC39, OD650, 48 h (AID 1179).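 Further: screen aims at cell division blockers that make cells filament.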 The following applies: E. coli DRC39 delta-acrAB growth, higher = more signal, called active from +8 up or from −8 down.
The nature of experiment [19]: RPMI8226 myeloma cell viability, profiling panel, resazurin fluorescence, basal, 24 h, PK04 Diversity Set (AID 1180).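 Further: RPMI8826 multiple myeloma cell line at 5000 cells per well; test concentration not given here.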 The following applies: higher = more signal.
In experiment [20] the target is E3 ubiquitin-protein ligase XIAP (Homo sapiens) (UniProt P98170). Put plainly: XIAP binders, primary screen, biophysical, small-molecule microarray, fluorescence 635 nm (AID 1181).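 Further: score merges 667 nm emission and signal to noise over triplicate slides.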 The settings on record: small-molecule microarray binding, higher = more signal.
Sequence of E3 ubiquitin-protein ligase XIAP (Homo sapiens) (P98170 whole entry, looked up): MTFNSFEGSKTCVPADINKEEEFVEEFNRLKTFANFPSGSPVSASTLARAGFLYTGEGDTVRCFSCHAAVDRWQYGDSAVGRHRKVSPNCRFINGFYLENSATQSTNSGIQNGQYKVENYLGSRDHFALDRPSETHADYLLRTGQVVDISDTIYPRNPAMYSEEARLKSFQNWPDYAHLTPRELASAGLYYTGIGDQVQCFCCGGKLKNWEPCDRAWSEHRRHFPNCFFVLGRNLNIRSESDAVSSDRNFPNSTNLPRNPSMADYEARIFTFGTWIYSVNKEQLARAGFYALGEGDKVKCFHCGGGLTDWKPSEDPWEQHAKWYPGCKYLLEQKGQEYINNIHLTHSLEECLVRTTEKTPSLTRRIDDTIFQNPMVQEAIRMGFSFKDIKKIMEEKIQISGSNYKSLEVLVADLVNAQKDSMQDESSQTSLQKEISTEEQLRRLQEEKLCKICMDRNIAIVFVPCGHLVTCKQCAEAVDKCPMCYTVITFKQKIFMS

Active and inactive are the calls of the source. Unless noted, how the calls were made is not given here.

Take `CC#CC(=O)Oc1ccccc1C=CC(=O)OCC`: the z-score in [1] is -1.54; in [2] it was -0.228; in [3], -0.749; in [4] it was -3.27; in experiment [5], -2.23; in experiment [6] it was -0.739. Further, the z-score is 0.161 (inactive) in experiment [7]; 0.849 in experiment [8]; -0.259 in experiment [9]; 1.5 (inactive) in experiment [10]; 1.86 in [11]; -10.4 (active) in experiment [12]. Moreover, the z-score is 0.302 (inactive) in experiment [13]; 1.21 (inactive) in [15]; -1.34 (inactive) in [16]; 0.23 (inactive) in experiment [17]; 0.51 (inactive) in [18]; 0.485 in experiment [19]. Also, the values for the composite z-score in [14] and in [20] were -0.155 (inactive) and -0.162, respectively.

Take `NCCCCCNC(=O)[C@@H]1C[C@@H]2C(=O)N[C@@H](Cc3ccccc3)C(=O)N2[C@@H]1c1ccc(O)cc1`: the z-score in experiment [1] is -0.119; in experiment [2], 0.588; in experiment [3] it was -0.0207; in experiment [4] it was -1.4; in [5], -0.0144; in experiment [6], 0.181. Besides, the z-score in experiment [7] was -0.0278 (inactive); in experiment [8], 0.00631; in experiment [9], 0.397; in experiment [10], -0.0029 (inactive); in [11], -1.74; in experiment [12], -0.576 (inactive). Further, the z-score in experiment [13] was -0.0591 (inactive); in [15], 1.07 (inactive); in experiment [16], -0.56 (inactive); in [17], -0.598 (inactive); in experiment [18], -0.384 (inactive); in experiment [19] it was 0.15. Moreover, the values for the composite z-score in experiment [14] and in experiment [20] were -0.0741 (inactive) and 0.013, respectively.

In the case of `C=CCOC(=O)[C@H]1[C@@H]2C(=O)O[C@@H](c3ccccc3)[C@@H](c3ccccc3)N2[C@@H](c2ccc(OCCOC(=O)[C@@H]3C[C@@H]4C(=O)N[C@@H](CC(C)C)C(=O)N4[C@@H]3c3ccc(O)cc3)cc2)[C@]12C(=O)Nc1ccccc12`, the z-score in experiment [1] was -1.02; in experiment [2], 0.385; in [3] it was -0.529; in experiment [4] it was -0.206; in experiment [5], 0.162; in experiment [6], -1.89. The z-score in experiment [7] is 0.0514 (inactive); in experiment [8], -0.89; in experiment [9] it was -0.836; in experiment [10], 0.414 (inactive); in [11] it was 0.256; in experiment [12], 1.23 (inactive). Also, the z-score was -0.347 (inactive) in [13]; 2.94 (inactive) in experiment [15]; 2.05 (inactive) in [16]; -0.149 (inactive) in experiment [17]; -0.72 (inactive) in [18]; 0.169 in [19]. The composite z-score was -0.295 (inactive) in experiment [14] and -0.0559 in experiment [20].

`COc1ccc([C@H]2OC[C@@H]3C[C@@H](Cc4ccccc4)C(=O)N32)cc1`: the z-score in experiment [1] is -0.706; in experiment [2], 0.0138; in experiment [3] it was 0.305; in [4], -2.13; in experiment [5], 0.215; in [6], -0.478. In addition, the z-score in [7] was -0.0784 (inactive); in experiment [8] it was 0.183; in experiment [9] it was -0.0676; in experiment [10], 0.194 (inactive); in experiment [11], -0.384; in experiment [12], -3.32 (inactive). The z-score was 0.111 (inactive) in experiment [13]; -0.0513 (inactive) in experiment [15]; -0.64 (inactive) in experiment [16]; -0.562 (inactive) in [17]; -0.873 (inactive) in experiment [18]; -0.219 in experiment [19]. For the same molecule, the composite z-score in experiment [14] is -0.431 (inactive); in experiment [20], -0.0337.

`C=CC[C@@]1(C(=O)NCCN2CCOCC2)N=C(c2ccc(OCCCO)cc2)O[C@@H]1c1ccccc1N=[N+]=[N-]`: the z-score was 0.391 in [1]; -0.187 in experiment [2]; 0.55 in experiment [3]; -0.669 in [4]; -0.394 in [5]; 1.42 in [6]. In addition, the z-score in experiment [7] was 0.602 (inactive); in experiment [8] it was -0.244; in experiment [9] it was -0.322; in experiment [10], -0.0072 (inactive); in experiment [11], -0.1; in [12], -0.0089 (inactive). Further, the z-score in experiment [13] is -1.05 (inactive); in experiment [15], 1.61 (inactive); in experiment [16], 2.17 (inactive); in [17], 0.2 (inactive); in experiment [18], -0.0194 (inactive); in experiment [19], -0.614. In addition, the figures for the composite z-score in experiment [14] and in [20] were 1.61 (inactive) and 0.107, respectively.

Take `C=CC[C@]1(C(=O)NCCCOC)N=C(c2ccc(OCCCO)cc2)O[C@H]1c1ccccc1CN=[N+]=[N-]`: the z-score in [1] was 0.566; in experiment [2] it was 0.243; in [3], 0.716; in experiment [4] it was -1.86; in experiment [5], -0.134; in [6], 1.76. The z-score in [7] is -0.299 (inactive); in experiment [8], -1.25; in experiment [9] it was -0.142; in experiment [10] it was -0.0227 (inactive); in experiment [11] it was 0.127; in experiment [12] it was -0.024 (inactive). Besides, the z-score is -0.266 (inactive) in experiment [13]; 0.978 (inactive) in experiment [15]; -0.755 (inactive) in experiment [16]; -0.161 (inactive) in experiment [17]; -0.347 (inactive) in experiment [18]; -0.257 in [19]. Besides, the composite z-score in [14] is -0.339 (inactive); in [20] it was -0.0134.

On to `COC(=O)[C@@]1(Cc2ccc(F)cc2)[C@H]2c3cc(C(=O)N(C)C)n(Cc4cc(F)c(F)c(F)c4)c3C[C@H]2CN1C(=O)c1ccccc1`, for which the z-score is -0.917 in experiment [1]; -0.147 in [2]; 0.178 in [3]; -0.711 in [4]; -1.93 in experiment [5]; 0.345 in [6]. The z-score in experiment [7] is -1.26 (inactive); in experiment [8], -0.803; in [9], -1.75; in experiment [10], -2.68 (inactive); in [11] it was -2.13; in [12], 1.56 (inactive). Further, the z-score was -1.97 (inactive) in experiment [13]; 0.15 (inactive) in [15]; 1.16 (inactive) in experiment [16]; -0.194 (inactive) in experiment [17]; 0.38 (inactive) in experiment [18]; -3.47 in [19]. Also, the composite z-score is 0.349 (inactive) in [14] and 0.157 in experiment [20].

`[N-]=[N+]=NCc1ccccc1[C@@H]1OC(c2ccc(OCCCO)cc2)=N[C@]1(Cc1ccccc1)C(=O)NCC(O)CO` (stereo not given in full): the z-score is 0.939 in experiment [1]; -1.16 in [2]; 0.78 in experiment [3]; -1.07 in experiment [4]; -0.596 in experiment [5]; -0.474 in experiment [6]. Moreover, the z-score is -0.672 (inactive) in experiment [7]; -0.596 in [8]; -0.471 in experiment [9]; 0.424 (inactive) in [10]; 0.597 in experiment [11]; -0.293 (inactive) in experiment [12]. The z-score in experiment [13] is -0.869 (inactive); in experiment [15] it was 1.35 (inactive); in [16], -0.0888 (inactive); in experiment [17] it was -0.151 (inactive); in experiment [18], -0.465 (inactive); in experiment [19] it was -0.665. The composite z-score in experiment [14] is -0.0408 (inactive); in experiment [20], -0.0294.

As for `[N-]=[N+]=Nc1ccccc1[C@@H]1OC(c2ccc(OCCCO)cc2)=N[C@]1(CCS(=O)(=O)c1ccccc1)C(N)=O`, the z-score in experiment [1] is -0.811; in experiment [2], -0.267; in experiment [3] it was -0.554; in experiment [4], -0.648; in [5], 0.0806; in experiment [6] it was -2.73. For the same molecule, the z-score in experiment [7] was -1.91 (inactive); in [8], -0.0842; in [9] it was -0.305; in experiment [10], 0.404 (inactive); in experiment [11], 0.396; in experiment [12], -0.0185 (inactive). Moreover, the z-score in experiment [13] is -0.706 (inactive); in [15] it was -0.291 (inactive); in experiment [16], -0.0594 (inactive); in experiment [17], 0.326 (inactive); in [18], -0.397 (inactive); in experiment [19] it was -0.699. The composite z-score is 0.796 (inactive) in experiment [14] and 0.0975 in experiment [20].
